# From PubChem BioAssay (Tox21)
# Several values for one entry are separate records, joined by “and”; a condition that tells them apart may be missing. Identical values can stand only once. Records with an inconclusive call do not appear. Where a call stands in place of a potency, no number is given. The source holds several records for some structures; these can differ, active in one and inactive in another. Activity calls are given as the source filed them. Calls come from the whole dose curve; as a rule, active = well fitted curve in the direction sought with a large enough effect in the repeat runs; inconclusive = weak or mixed curves; inactive = no such curve, though single readings can be large; an effect the other way counts as inactive or inconclusive.
# How the values were obtained:
# [1] = A CellTox Green Cytotoxicity Assay to monitor cytotoxicity in HEK293 cells - 40 hour (AID 1224871); note: nearly all actives have a fitted effect of over 45% in size; note: potency is the fitted concentration of half-maximal effect
# In short: (§1)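 Dead-cell fluorescence measured kinetically: asymmetric cyanine dye, HEK293, 600 cells/well, 5 h settle, 23 nL cpd/DMSO, 37 C, reads 0–40 h every 8 h.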
# [2] = qHTS RealTime-Glo MT Cell Viability Assay in HEK293 cells - 16 hour (AID 1224872); note: nearly all actives have a fitted effect of over 50% in size; note: potency is the fitted concentration of half-maximal effect
# In short: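 Cells + reagent dispensed (600 cells/well, HEK293) → 5 h at 37 C/5% CO2 → 23 nL compound in DMSO pinned → 40 h at 37 C → luminescence read at 0, 8, 16, 24, 32, 40 h.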
# [3] = qHTS RealTime-Glo MT Cell Viability Assay in HepG2 cells - 8 hour (AID 1224873); note: nearly all actives have a fitted effect of over 55% in size
# In short: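 HepG2 cells mixed with RealTime-Glo MT reagents (NanoLuc plus cell-permeant prosubstrate) were seeded at 600 cells/well, incubated 5 h at 37 C/5% CO2, then pinned with compounds in DMSO; nonlytic luminescence tracked viability during 40 h treatment.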
# [4] = qHTS RealTime-Glo MT Cell Viability Assay in HEK293 cells - 40 hour (AID 1224874); settings: RealTime-Glo luminescence; max response: stronger effect = lower value; note: nearly all actives have a fitted effect of over 50% in size
# In short: (§2)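 600 HEK293 cells per well, dispensed already mixed with RealTime-Glo MT reagents. Compound dosing came 5 h later. The same wells were read for luminescence at 0, 8, 16, 24, 32 and 40 h of exposure at 37 C.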
# [5] = A CellTox Green Cytotoxicity Assay to monitor cytotoxicity in HEK293 cells - 24 hour (AID 1224875); note: series mostly up to about 77 µM; nearly all actives have a fitted effect of over 45% in size
# In short: as §1
# [6] = A CellTox Green Cytotoxicity Assay to monitor cytotoxicity in HepG2 cells - 16 hour (AID 1224876); note: nearly all actives have a fitted effect of over 45% in size
# In short: (§3)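 First, HepG2 cells (600/well) mixed with reagent were plated; second, after 5 h at 37 C they received compounds via pintool; third, fluorescence was measured at 0 h through 40 h at 8 h intervals.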
# [7] = qHTS RealTime-Glo MT Cell Viability Assay in HepG2 cells - 32 hour (AID 1224877); note: nearly all actives have a fitted effect of over 55% in size
# In short: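 Real-time, nonlytic viability: 600 HepG2 cells/well mixed with NanoLuc enzyme plus prosubstrate; 5 h settle, compound (DMSO) added by pintool; luminescence monitored over 40 h at 37 C.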
# [8] = A CellTox Green Cytotoxicity Assay to monitor cytotoxicity in HepG2 cells - 24 hour (AID 1224878); note: nearly all actives have a fitted effect of over 45% in size
# In short: as §3
# [9] = A CellTox Green Cytotoxicity Assay to monitor cytotoxicity in HepG2 cells - 40 hour (AID 1224879); note: nearly all actives have a fitted effect of over 40% in size
# In short: as §3
# [10] = qHTS RealTime-Glo MT Cell Viability Assay in HEK293 cells - 0 hour (AID 1224880)
# In short: as §2
Compound,Potency [1],Potency [2],Potency [3],max response [4],Potency [5],outcome [6],outcome [7],Potency [8],Potency [9],outcome [10]
NCCN1CCNCC1,inactive,inactive,inactive,1.25% (inactive) and -21.7% (inactive),inactive,inactive,inactive,inactive,inactive,inactive
CC(C)OC(=O)COc1ccc(Cl)cc1Cl,inactive,inactive,inactive,8.21% (inactive) and -2.23% (inactive),inactive,inactive,inactive,,,inactive
N#Cc1ccccc1,inactive,inactive,inactive,6.77% (inactive) and 3.17% (inactive),inactive,inactive,inactive,inactive,inactive,inactive
CCO[Si](CCC#N)(OCC)OCC,inactive,inactive,inactive,7.39% (inactive) and 2.23% (inactive),inactive,inactive,inactive,inactive,inactive,inactive
CCNc1ccccc1,inactive,inactive,inactive,0.38% (inactive) and 24% (inactive),inactive,inactive,inactive,inactive,,inactive
C=C(C)CNCC,inactive,inactive,inactive,0.995% (inactive) and -23.9% (inactive),inactive,inactive,inactive,inactive,,inactive
Cc1ccc(S(=O)(=O)N=C=O)cc1,inactive,inactive,inactive,0.611% (inactive) and -0.578% (inactive),inactive,inactive,inactive,,inactive,inactive
CN1C(=O)CC[C@H]1c1cccnc1,inactive,inactive,inactive,1.45% (inactive) and 7.43% (inactive),inactive,inactive,inactive,,inactive,inactive
Nc1nc(N)nc(-c2ccccc2)n1,inactive,inactive,inactive,-23.1% (inactive) and 0.641% (inactive),inactive,inactive,inactive,,inactive,inactive
CC(C)(C)c1cc(Cc2cc(C(C)(C)C)c(O)c(C(C)(C)C)c2)cc(C(C)(C)C)c1O,inactive,inactive,inactive,3.98% (inactive) and -14.3% (inactive),inactive,inactive,inactive,,inactive,inactive
O=C(O)/C=C/C(=O)O,inactive,inactive,inactive,-4.18% (inactive) and -12.4% (inactive),inactive,inactive,inactive,inactive,inactive,inactive
COC(=O)CCCC(=O)OC,inactive,inactive,inactive,4.51% (inactive) and 15.2% (inactive),inactive,inactive,inactive,inactive,inactive,inactive
CC(CCl)OP(=O)(OC(C)CCl)OC(C)CCl (stereo not drawn),inactive,inactive,inactive,-21.3% (inactive) and -15.3% (inactive),inactive,inactive,inactive,inactive,,inactive
CCCCCCO,inactive,inactive,inactive,-0.525% (inactive) and 0.519% (inactive),inactive,inactive,inactive,,inactive,inactive
CC(=O)OCc1ccccc1,inactive,inactive,inactive,-41.8% (inactive) and -21% (inactive),inactive,inactive,inactive,,,inactive
COc1ccc(N)c(C)c1,inactive,inactive,inactive,9.17% (inactive) and 3.97% (inactive),inactive,inactive,inactive,,,inactive
O=C(O)CCCCCCCCC(=O)O,inactive,inactive,inactive,,inactive,inactive,inactive,,,inactive
CN/C(=C\[N+](=O)[O-])NCCSCc1csc(CN(C)C)n1,inactive,inactive,inactive,,inactive,inactive,inactive,inactive,inactive,inactive
CCOC(=O)c1ccc(N)cc1,inactive,inactive,inactive,-17.4% (inactive),inactive,inactive,inactive,,,inactive
CCNC(=S)NCC,inactive,inactive,,-2.25% (inactive) and -1.34% (inactive),inactive,inactive,inactive,inactive,inactive,inactive
C=CCc1ccc(OC)c(OC)c1,inactive,inactive,inactive,,inactive,inactive,inactive,,inactive,inactive
CCCCCCCCCCO,24.6 µM (active) and inactive,inactive,inactive,1.72% (inactive) and 1.45% (inactive),,inactive,inactive,inactive,,inactive
CN(C)c1ccc(Cc2ccc(N(C)C)cc2)cc1,inactive,21.9 µM (active),inactive,,inactive,inactive,inactive,inactive,inactive,inactive
O=C1C(c2[nH]c3ccccc3c2O)=Nc2ccccc21,inactive,inactive,inactive,,inactive,inactive,inactive,inactive,inactive,inactive
